Assay outcomes as filed in PubChem BioAssay.
HSF1 activator: increases HSF-1 driven luciferase reporter signal; NIH3T3-HGL HSF-1 luciferase reporter, MG132, 8 h; 100% = twice DMSO control signal; 1.7% of 300,000 active; AID 504408; activation, % at 9 µM;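 active = mean replicate activation of at least 50% with a set share of replicates each reaching 50%; inconclusive = only one of those two conditions met; inactive = mean below 50% and too few replicates reaching it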
AHR activator: activates the human aryl hydrocarbon receptor; P35869; AHR-responsive luciferase reporter cells, luminescence; activation, % at 5 µM; 2.5% of 320,000 active; AID 2796; in the data active = activation above about 47%
HSP90 refold inh: inhibitors of HSP90 luciferase refolding in rabbit reticulocyte lysate | luciferase refolding luminescence, 3 h | inhibition, % at 5.6 µM | 0.91% of 290,000 active;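 active = inhibition above the screen-wide mean plus 3 SD, computed separately per campaign, cut at about 16% in these data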;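 note: inhibitors lower the luminescence because luciferase stays unfolded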
FXN GAA850 act: frataxin GAA850 promoter activation; HEK293 lucGAA850 FXN promoter luciferase reporter, 24 h; percent of 10 µM SAHA response; activation, % at 6 µM; 0.56% of 360,000 active; AID 540364;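 active = activation above the average of all compounds screened plus 3 SD, cutoff fixed separately per campaign, cut at about 7.5% in these data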
NR0B1 inh: inhibits human nuclear receptor DAX1. P51843. HEK293 Gal4-DAX1 luciferase reporter, luminescence. inhibition, % at 6.75 µM. 0.99% of 340,000 active. AID 504766;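 active = inhibition above the mean over all tested compounds plus 3 SD, cut at about 4.2% in these data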;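 note: inhibition shows as a rise in luminescence from relieved DAX1 repression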
Target sequence (P51843 207-470 limits assumed): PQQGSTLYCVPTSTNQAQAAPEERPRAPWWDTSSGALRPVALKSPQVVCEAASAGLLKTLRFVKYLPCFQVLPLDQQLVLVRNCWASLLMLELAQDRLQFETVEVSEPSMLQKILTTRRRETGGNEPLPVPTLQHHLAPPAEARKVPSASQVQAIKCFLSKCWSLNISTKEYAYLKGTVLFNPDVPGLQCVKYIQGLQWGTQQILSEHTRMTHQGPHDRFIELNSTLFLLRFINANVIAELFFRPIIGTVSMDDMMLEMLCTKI
HSF1 inh: HSF1 inhibition; NIH3T3-HGL HSE-luciferase, MG132-induced, luminescence 8 h; active compounds read low; 0.77% of 300,000 active; AID 2098; activity change, negative = inhibition, % at 7.5 µM (by protocol);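 active = more than half of replicate wells show activity change below -50%, luminescence cut by over half; inconclusive = some wells, but at most half, below -50%; inactive = no replicate well below -50%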;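 note: luciferase reports HSF-1 transcriptional activity via heat shock element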
Numbers stand for hits; - = inactive; ? = inconclusive; . = no result given. In the library only some 5.9% were active in any assay of this set; here they are far more common.

SMILES	HSF1 activator	AHR activator	HSP90 refold inh	FXN GAA850 act	NR0B1 inh	HSF1 inh
CS(=O)(=O)Nc1ccc(C(=O)NCCc2ccccc2)cc1	-	-	-	-	-	-
O=C(c1ccco1)N1CCN(c2ccc(Cl)cc2)CC1	70.5	-	-	-	-	-
CCc1cc2c3c(c(=O)oc2cc1OC(C)C(=O)O)CCCC3 (stereo unspecified)	-	-	-	-	-	-
NC(=O)N/N=C/c1cccc(OCc2ccc(F)cc2)c1	-	-	-	-	-	-73.6
O=C(NC(=S)N1CCN(c2c(Cl)cccc2[N+](=O)[O-])CC1)c1cccs1	-	-	-	-	-	-95
CCn1c(=N)n(CC(=O)c2ccc(Cl)c(Cl)c2)c2ccccc21	-	65	-	-	-	-
CCc1cccc(N=c2c([N+](=O)[O-])nn(-c3ccc(Cl)cc3)n2O)c1	-	-	-	-	-	-
COc1ccc2[nH]c(=O)c(CN(C3CCCCC3)C(c3nnnn3Cc3ccco3)C(C)C)cc2c1 (stereo unspecified)	119	-	-	-	-	-
O=C(c1ccc(Cl)cc1Cl)N1CCOCC1	.	.	.	-	-	.
O=C(Nc1ccc(Cl)cc1)c1ccco1	-	-	-	-	5.2	-
COc1ccc(OC)c(CNS(=O)(=O)c2cn(C)cn2)c1	-	-	-	-	-	-
O=C(Nc1ccc(-c2csc(Nc3ccccc3)n2)cc1)c1ccccc1	-	-	-	-	-	-
CCOC(=O)C1=C(C)NC(=S)NC1c1ccc(-c2ccc(Cl)cc2)o1 (stereo unspecified)	-	-	-	-	-	-
CN(C)/N=C/c1ccc(Sc2ccc([N+](=O)[O-])cc2[N+](=O)[O-])o1	-	-	-	-	-	-
CC(C)CN1C(=O)c2ccc(C(=O)Nc3ccc(OCC(=O)O)cc3)cc2C1=O	-	-	-	-	-	-
Cc1ccc(C2=NN(C(=S)Nc3ccccc3)C(c3ccco3)C2)cc1 (stereo unspecified)	61	-	-	-	-	-
Cc1c(C(=O)N2CCC[C@H]2C(N)=O)oc2c(F)cccc12	-	.	-	-	6.0	-
Brc1ccc(C2=CC(c3cccs3)n3ncnc3N2)cc1 (stereo unspecified)	-	85	-	-	-	-
Cc1cc(C(F)(F)F)n2nc(-c3cccs3)cc2n1	-	-	-	-	-	-
Oc1ccc(/C(Cc2ccc3ccccc3n2)=N\Nc2ccccc2)c(O)c1	-	-	-	-	-	-
O=C(CSCc1nc2ccccc2[nH]1)Nc1ccc2ccccc2c1	-	60.4	-	-	-	-
O=C(c1ccco1)N1CCN(c2ncnc3c(-c4ccccc4)nsc23)CC1	50.9	66.3	-	-	-	-
c1ccc(CSc2ccc(-c3ccc4c(c3)OCO4)nn2)cc1	-	74	-	-	-	-
CNC(=S)N(CCc1ccc(S(N)(=O)=O)cc1)C1CC(=O)N(c2ccccc2F)C1=O (stereo unspecified)	-	-	-	-	-	-
O=C(CSc1nc2ccccc2[nH]1)Nc1ccc(F)c(F)c1	-	-	-	-	-	-61.2
SMILES	HSF1 activator	AHR activator	HSP90 refold inh	FXN GAA850 act	NR0B1 inh	HSF1 inh
Cn1cccc1Cc1nnc(SCC(=O)N2CCCC2)n1CCc1ccccc1	-	-	-	-	-	-
CS(=O)(=O)c1ccc(Cl)c(NC(=O)COC(=O)CCN2C(=O)C3CC=CCC3C2=O)c1 (stereo unspecified)	.	.	.	-	-	.
COc1ccc(N(C)S(=O)(=O)c2cccc(C(=O)Nc3ccc(-n4cnnn4)cc3)c2)cc1	-	-	-	-	-	-
CC(C)CCNC(=O)CN(Cc1ccco1)C(=O)CCC(=O)Nc1nccs1	-	-	-	-	-	-
O=C(NC(=S)N1CCN(c2ccc(F)cc2)CC1)c1cccs1	103	-	-	-	-	-
Nc1cc(OC(=O)c2ccc(F)cc2)nn1S(=O)(=O)c1ccc(F)cc1	76	-	-	-	-	-
CCCOc1ccc(C(=O)Nc2ccccc2[N+](=O)[O-])cc1	59	-	-	-	-	-
O=C(COc1ccc2c(c1)oc(=O)c1ccccc12)NC(Cc1ccc(Cl)cc1)C(=O)O (stereo unspecified)	-	-	-	-	-	-
CC(C)CN(C(=O)c1cccs1)C1CCS(=O)(=O)C1 (stereo unspecified)	62	.	.	-	-	-
CC(C)C(=O)Nc1cccc(NC(=S)NC(=O)c2cccs2)c1	-	48	-	-	-	-
CCO[C@@H]1OC(C(N)=O)=C[C@H](C2CCCCC2)[C@H]1CCCO	-	-	.	-	4.3	-
Cc1ccc(N2CCN(c3ccc(NCc4nc5ccccc5n4C)cc3)CC2)cc1	-	66	-	-	-	-
CS(=O)(=O)c1nc(S(=O)(=O)c2ccc(Cl)cc2)c(N2CCN(CCO)CC2)s1	-	-	-	-	-	-
CCOC(=O)c1c(C)n(-c2ccc(C)cc2)c2c(C(C(C)=O)C(=O)O)c(Br)c(O)c(O)c12 (stereo unspecified)	-	-	-	-	-	-
CC1(C)COC2(OC1)C(=O)N(CN1CCOCC1)c1ccccc12	-	-	-	-	-	-
COc1ccccc1N1CCN(S(=O)(=O)CCNC(=O)C2CC2)CC1	-	-	.	-	-	-
CCOC(=O)c1nc(-c2ccccc2)sc1C(C)=O	-	-	-	-	-	-
Brc1c(CSc2nc3ccccc3s2)nc2ncccn12	66	-	-	-	-	-
CC(=O)Nc1ccc(-c2sc(Nc3cccc4ccccc34)n[n+]2-c2ccccc2)cc1	-	81	-	-	-	-
CC(=O)Nc1ccc(S(=O)(=O)N2CCN(c3ccccn3)CC2)cc1	-	-	-	-	-	-
COc1ccc(NC(=O)c2cccc3ccccc23)cc1	-	52	-	-	-	-
COc1ccc(N=Cc2ccc(-c3ccccc3)o2)cc1	-	-	-	-	-	-
CCOc1c2ccc(C(=O)NCC34CC5CC(CC(C5)C3)C4)cc2nn1CC	-	51.5	-	-	-	-
CCOc1ccc(OCc2ccc(C(=O)NC(C)C)o2)cc1	-	.	-	-	-	-
Cc1ccc(NNC2CC(=O)N(c3cccc(Cl)c3)C2=O)cc1 (stereo unspecified)	.	.	-	-	-	.
Clc1ccc(-c2csc(N/N=C/c3ccc4c(c3)OCO4)n2)cc1	-	63	-	-	-	-
Cc1ccc2nc(NC(=O)CSCC(=O)OCC(=O)c3ccc(Br)cc3)sc2c1	-	-	50	-	-	-66
O=C(O)c1ccc(S(=O)(=O)NN=Cc2c[nH]c3ccccc23)cc1	.	.	.	-	-	.
Cc1cc2occ(CC(=O)Nc3nccs3)c2cc1C(C)C	-	-	-	-	-	-
